Assay outcomes as filed in PubChem.
TDP43 rescue: rescues yeast growth from TDP-43 toxicity; TDP-43 expressing yeast growth rescue, BacTiter-Glo, 24 h; Potency, µM (top dose mostly 46.1 µM), without a hit: at the top dose growth rescue (activation), hits mostly activators; actives 1.8% (n = 410,000); AID 652104; note: % of control where 0% means no effect; nearly all actives have a fitted effect of over 50% in size
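Luminescence from BacTiter-Glo reports growth of TDP-43-expressing yeast after 24 hr at 30 deg C with compound. Cells were raffinose-pregrown to mid-log, then seeded in galactose medium at OD600=0.02.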
aSyn rescue: rescues yeast growth from alpha-synuclein toxicity | Potency, µM (series often up to 46.1 µM), without a hit: at the highest dose growth rescue (activation), usual class: activators | actives 0.14% (n = 370,000) | Yeast expressing alpha-synuclein, growth rescue, BacTiter-Glo, 24 h; note: % of control where 0% means no effect; nearly all actives have a fitted effect of over 65% in size
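Screening used galactose-induced yeast with toxic alpha-synuclein levels, exposed to compound for 24 hr at 30 deg C. Cell growth, read with BacTiter-Glo luminescence, gave the measured signal.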
FUS suppressor: rescues growth of FUS-expressing yeast; S. cerevisiae FUS-expressing, growth rescue, OD600, 24 h; Potency, µM (highest dose often 76.6 µM), usual class: activators; AID 1347120; actives 0.24% (n = 390,000);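 note: plate controls were DMSO vehicle for no effect and reference control for full effect; nearly all actives have a fitted effect of over 55% in size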
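Toxicity suppression screen in FUS-yeast. Cells induced with 2% galactose, starting OD 0.005, treated 24hr at 30C with compounds at multiple final concentrations; growth by OD600.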
Mito fusion yeast: inhibitors of mitochondrial division or activators of mitochondrial fusion. S. cerevisiae fusion-defective mutant growth rescue, CellTiterGlo 48 h. Potency, µM (series often up to 46.1 µM), without a hit: at the top dose growth rescue (activation), hits mostly activators. actives 0.23% (n = 320,000). AID 485298; note: % of control where 0% means no effect; nearly all actives have a fitted effect of over 45% in size
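S. cerevisiae fusion-defective temperature-sensitive mutants (e.g. fzo1-1, mgm1-5) grown 48 h at 37C in YPEG (ethanol/glycerol non-fermentable) medium with 23 nl compound per well; growth rescue read as CellTiterGlo luminescence.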
Abeta rescue: compounds reversing amyloid beta toxicity in yeast; actives 0.063% (n = 410,000); Potency, µM (series often up to 46.1 µM), hits mostly activators; yeast expressing A-beta42, growth rescue, OD600, 48 h; response scale: 0% DMSO, 100% iron-clioquinol control; AID 1347071; note: nearly all actives have a fitted effect of over 55% in size
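Yeast growth medium received pinned compounds, then yeast cells expressing toxic A-beta were added; plates incubated at 30 C for 48 hr. Growth read as absorbance at 600 nm, normalized to DMSO and equimolar FeCl3 plus clioquinol controls.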
Active calls of the source: *; [ ] = another dose, or the depositor's remark. Most compounds without a hit are left out; they make up all but 2.2% or so of the library. Calls come from the whole dose curve; as a rule, active = well fitted curve in the direction sought with a large enough effect; inconclusive = small, poorly fitted or top-dose-only effect, or another doubt; inactive = no such curve, though single readings can be large; an effect the other way counts as inactive or inconclusive. Potency is the fitted concentration of half-maximal effect.

How did c1ccc(-n2ncc3c(N4CCN(CCOc5cccc6ccccc56)CC4)ncnc32)cc1 do in these assays?
TDP43 rescue: 20µM*; aSyn rescue: -1%; FUS suppressor: inactive; Mito fusion yeast: 1%; Abeta rescue: inactive

Results for COc1ccc2c(c1)CC/C(=C/c1ccco1)C2=O ?
TDP43 rescue: 14µM*; aSyn rescue: -7%; FUS suppressor: inactive; Mito fusion yeast: 0%; Abeta rescue: inactive

How did CCCCSc1nc(N)c(C#N)c(-c2cccs2)c1C#N do in these assays?
TDP43 rescue: 16%; aSyn rescue: 6%; FUS suppressor: inactive; Mito fusion yeast: 4µM*; Abeta rescue: inactive

Results for COc1ccc(C2c3[nH]c4ccccc4c3C[C@H]3C(=O)N(c4ccccc4C(=O)N4CCC(C(=O)O)CC4)C(=O)N23)cc1 (stereo partly specified) ?
TDP43 rescue: 7%; aSyn rescue: 0%; FUS suppressor: 22µM*; Mito fusion yeast: 1%; Abeta rescue: inactive

Results for CC(C)c1ccc(NC(=O)c2ccc(=O)n(Cc3ccccc3)c2)cc1 ?
TDP43 rescue: 0%; FUS suppressor: inconclusive; Abeta rescue: inactive

Results for Cc1cc(SCC(=O)Nc2ccc(Cl)cc2)nc2ccccc12 ?
TDP43 rescue: 18%; FUS suppressor: inactive; Abeta rescue: inactive

What do the screens show for `Cc1ccccc1NC(=O)c1ccc2ccccc2c1`?
TDP43 rescue: inconclusive; aSyn rescue: -9%; FUS suppressor: inactive; Mito fusion yeast: 7%; Abeta rescue: inactive

How did Cc1ccccc1OCC(=O)Nc1cc(C)c(O)c(-c2nc3ccccc3o2)c1 do in these assays?
aSyn rescue: -10%

Results for Cc1cccc(S(=O)(=O)NC(=O)C2(C)CCN2C(=O)c2ccccc2CCc2ccccc2)c1 (stereo unspecified) ?
TDP43 rescue: 16µM*; aSyn rescue: -15%; FUS suppressor: inactive; Abeta rescue: inactive

How did CC(=O)c1ccc(N2CCN(C(=O)/C=C/c3ccc4ccccc4n3)CC2)cc1 do in these assays?
TDP43 rescue: inconclusive; aSyn rescue: 10µM*; FUS suppressor: inactive; Mito fusion yeast: 3%; Abeta rescue: inactive

Results for CCOC(=O)c1ccc(N2C(=O)c3n[nH]c(-c4ccco4)c3C2c2ccc(OCC)cc2)cc1 (stereo unspecified) ?
TDP43 rescue: 26%; FUS suppressor: inactive; Abeta rescue: inactive

Results for COc1ccccc1N1CCN(C(=O)c2oc3cc(C)c(C)cc3c2C)CC1 ?
TDP43 rescue: -12%; aSyn rescue: -1%; FUS suppressor: inactive; Mito fusion yeast: 26%; Abeta rescue: inactive

Results for COc1ccc(S(=O)(=O)NCC(c2ccco2)S(=O)(=O)c2ccc(C)cc2)cc1F (stereo unspecified) ?
TDP43 rescue: inconclusive; FUS suppressor: inactive; Abeta rescue: inactive

How did O=c1c(N2CCCCC2)csc2ccc(F)cc12 do in these assays?
TDP43 rescue: -7%; FUS suppressor: inactive; Abeta rescue: inactive

Results for COc1cccc(N=C2SC(C(=O)Nc3ccc(F)cc3)CC(=O)N2C)c1 (stereo unspecified) ?
TDP43 rescue: 26%; aSyn rescue: 21%; FUS suppressor: inactive; Mito fusion yeast: 6%; Abeta rescue: inactive

What do the screens show for `Cc1noc(C)c1NC(=O)N(C)C[C@@H]1OCc2ccccc2-c2c(n(C)c3ccccc23)C(=O)N([C@H](C)CO)C[C@H]1C`?
TDP43 rescue: 0%; aSyn rescue: -2%; FUS suppressor: inactive; Abeta rescue: inactive

What do the screens show for `O=C(Cn1c(=O)c2sccc2n(CC(=O)Nc2ccc(Cl)cc2Cl)c1=O)NCCc1ccccc1`?
TDP43 rescue: -13%; FUS suppressor: inactive; Abeta rescue: inactive

How did Fc1ccccc1-c1n[nH]c(=S)n1N=Cc1cccc(OCc2ccccc2)c1 do in these assays?
FUS suppressor: inactive

Results for COc1ccccc1CNC(=O)c1ccc2[nH]c(C)c(C)c2c1 ?
TDP43 rescue: inconclusive; FUS suppressor: inactive; Abeta rescue: inactive

Results for CCOc1ccc(C(=O)N2CCc3ccccc32)cc1 ?
TDP43 rescue: 11%; aSyn rescue: -4%; FUS suppressor: inactive; Mito fusion yeast: 1%; Abeta rescue: inactive

What do the screens show for `Cc1nn(-c2ccccc2)c2c1C1(C(=O)Nc3ccccc31)N1C(=N2)Sc2ccccc21` (stereo unspecified)?
TDP43 rescue: 20%; aSyn rescue: 7%; FUS suppressor: inactive; Mito fusion yeast: 18µM*; Abeta rescue: inactive

What do the screens show for `Cc1ccc(S(=O)(=O)N(C)CCCN(C)c2nc(-c3cccs3)nc3ccccc23)cc1`?
aSyn rescue: -27%

What do the screens show for `Cc1c(C(=O)NCc2ccc(Cl)cc2)oc2ccc3c(c12)C(=O)CC(C)(C)O3`?
TDP43 rescue: 15%; FUS suppressor: inactive; Abeta rescue: inactive

Results for COc1ccc(Nc2nc3ccccc3n3cnnc23)cc1Cl ?
TDP43 rescue: 11%; aSyn rescue: 5%; FUS suppressor: inactive; Mito fusion yeast: 28%; Abeta rescue: inactive

What do the screens show for `CCN(Cc1ccccc1)C(=O)Cn1c(=O)n(-c2ccc(C)c(C)c2)c(=O)c2c(C)c(C)sc21`?
TDP43 rescue: 3%; FUS suppressor: inconclusive; Abeta rescue: inactive

Results for O=C(COCc1cc(-c2cccs2)on1)NCc1ccccc1Cl ?
TDP43 rescue: 13µM*; FUS suppressor: inactive; Abeta rescue: inactive

Results for Cc1csc(SCC(=O)Nc2nc(-c3ccccc3)cs2)n1 ?
TDP43 rescue: 14µM*; aSyn rescue: -2%; FUS suppressor: inactive; Mito fusion yeast: -6%; Abeta rescue: inactive

What do the screens show for `Cc1cccc(NCc2nc3ccccc3n2Cc2ccccc2)c1`?
TDP43 rescue: 16µM*; aSyn rescue: 0%; FUS suppressor: inactive; Mito fusion yeast: 7%; Abeta rescue: inconclusive

Results for COc1ccc(-c2ccc(C(=O)N3CCOCC3)c3occc23)c(C)c1 ?
TDP43 rescue: 10µM*; aSyn rescue: inconclusive; FUS suppressor: inactive; Abeta rescue: inactive

Results for CCN(CCO)c1ncnc2c1sc1nc(CC(C)C)c3c(c12)CC(C)(C)OC3 ?
TDP43 rescue: 18µM*; aSyn rescue: 2%; FUS suppressor: inconclusive; Mito fusion yeast: -6%; Abeta rescue: inactive

What do the screens show for `Cc1noc(C)c1COc1cccc(C(=O)Nc2ccc(C#N)cc2)c1`?
TDP43 rescue: 14µM*; aSyn rescue: -2%; FUS suppressor: inactive; Mito fusion yeast: 5%; Abeta rescue: inactive

What do the screens show for `CC(C)(C)C(=O)Nc1ccc(C(=O)N/N=C/c2ccccc2OC(=O)c2ccc(Cl)cc2)cc1`?
TDP43 rescue: -17%; aSyn rescue: 2%; FUS suppressor: 22µM*; Mito fusion yeast: 11%; Abeta rescue: inactive

What do the screens show for `CCCNC(=O)C1=C(C)C(=O)OC12CCC(C)CC2` (stereo unspecified)?
TDP43 rescue: 16%; aSyn rescue: -2%; FUS suppressor: inactive; Mito fusion yeast: -8%; Abeta rescue: inactive
